# ER stress surv – protection against thapsigargin ER stress killing – CSM14.1 cells, ATP luminescence, primary screen | CSM14.1 thapsigargin ER stress survival | relative survival (cellular ATP), % at 15 µg/mL (by protocol) | hit rate 0.33% among 48,000 | AID 1010, 2008;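 active = survival measured by cellular ATP above 50% at 15 µg/ml in the first screen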;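 also: cell death triggered by about 15 µM thapsigargin; ATP read 24 h after thapsigargin was added; plate controls were thapsigargin with DMSO for no effect and DMSO without thapsigargin for full effect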
# The depositor's hits bear a star. Only a selection was taken, and hits are over-represented in it overall.
SMILES,ER stress surv
COc1ccc(Br)cc1CN1CCN(C(=O)COc2ccc(Cl)cc2)CC1,24
O=C1NC(=S)NC(=O)C1=Cc1ccc(-c2ccc(S(=O)(=O)Nc3nccs3)cc2)o1,-1
COc1ccc(CN2CCN(C(=O)COc3ccc(Cl)cc3)CC2)cc1OCc1ccccc1,69*
O=C(COc1ccc(Cl)cc1)N1CCN(Cc2cccc(F)c2)CC1,-2
COc1ccc(OCC(=O)Nc2ccc(Br)cc2C(=O)c2ccccc2)cc1,3

# Screening results (PubChem BioAssay)
